Consider 13 compounds from PubChem BioAssay (NCI).

Among the test systems are NCI-H23 lung; NCI-H226 lung; NCI-H322M lung; HOP-62 NSCLC; NCI-H460 lung; HOP-92 NSCLC; NCI-H522 lung; A549/ATCC NSCLC; 786-0 renal; COLO 205 colon.
What all share (test): NCI-60 one-dose screen, 48 h (100 = growth as untreated, 0 = no growth, -100 = all killed)
What all share (settings): 10 µM unless noted

This is part of a sample that, as a whole, favours compounds with a hit. Of some 83,000 tested, about 20% had one in any assay.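 Compound tested at a single concentration for 48 hours in 96-well plates; a percent growth value below 10 was scored as active.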 Unmarked numbers belong to inactive results. Calls of active or inactive are those of the source.

In the case of `CC1CCc2c(sc3nc(SCC(=O)c4cccc(Br)c4)n(-c4ccccc4)c(=O)c23)C1` (stereo not given), the growth in the test with NCI-H23 lung is 11.3%; in the test on NCI-H226 lung it was 19.7%; in the test with NCI-H322M lung, 74.5%; in the test with HOP-62 NSCLC, 39.9%; in the test with NCI-H460 lung it was 55%; with HOP-92 NSCLC, 44%. For the same compound, the growth with NCI-H522 lung is 40.3%; in the test with A549/ATCC NSCLC, 92.3%; in the test on 786-0 renal, 18.8%; with COLO 205 colon, 25.3%.

`O=C(CSc1nc2c(c(=O)[nH]1)CCCC2)Nc1ccccc1C(=O)O`: the growth in the test on NCI-H23 lung is 99.9%; in the test on NCI-H226 lung, 101%; with NCI-H322M lung it was 102%; in the test with HOP-62 NSCLC, 104%; with NCI-H460 lung it was 120%; in the test on HOP-92 NSCLC it was 117%. In addition, the growth in the test with NCI-H522 lung was 83.8%; in the test with A549/ATCC NSCLC, 103%; in the test with 786-0 renal it was 103%; with COLO 205 colon it was 124%.

As to `COc1ccc2[nH]c(O)c(N=Nc3nc(-c4ccc(Cl)cc4)cs3)c2c1`, the growth in the test on NCI-H23 lung is -33.7% (active); with NCI-H226 lung, -54.3% (active); in the test with NCI-H322M lung it was 12.8%; with HOP-62 NSCLC it was -26.6% (active); in the test on NCI-H460 lung, -31.4% (active); with HOP-92 NSCLC it was -38.8% (active). The growth with NCI-H522 lung is -26.4% (active); in the test with A549/ATCC NSCLC, -60.8% (active); in the test on 786-0 renal, -86.6% (active); in the test with COLO 205 colon, -76.9% (active).

Consider `O=C(c1ccc(O)cc1)C1[C@H](c2ccc(Cl)cc2)[C@@H](c2ccccc2)NC12C(=O)Nc1ccccc12` (stereo not given in full), for which the growth in the test on NCI-H23 lung is -41.7% (active); in the test with NCI-H226 lung, -13.8% (active); in the test with NCI-H322M lung, 9.03% (active); in the test on HOP-62 NSCLC, -20.1% (active); with NCI-H460 lung it was -20.5% (active); with HOP-92 NSCLC, -27.8% (active). Also, the growth is -8.98% (active) in the test with NCI-H522 lung, 14.4% with A549/ATCC NSCLC, -43.2% (active) in the test with 786-0 renal and -82.9% (active) in the test on COLO 205 colon.

For `Cn1cc(-c2cc(N)n3nc(-c4c[nH]c5ccc(F)cc45)cc3n2)c2cc(Br)cnc21`, the growth in the test on NCI-H23 lung is 94.3%; in the test on NCI-H226 lung, 68.6%; in the test with NCI-H322M lung, 80.1%; in the test with HOP-62 NSCLC, 71.1%; in the test with NCI-H460 lung, 57.5%; in the test on HOP-92 NSCLC, 27.3%. The growth in the test on NCI-H522 lung is 27.6%; in the test with A549/ATCC NSCLC, 54%; in the test with 786-0 renal, 44.4%; with COLO 205 colon, 119%.

Consider `COc1c(B(O)O)cc(F)cc1-c1nc2ccc3[nH]ncc3c2c2c1COCC2`, for which the growth is 78.3% with NCI-H23 lung; 50.8% in the test with NCI-H226 lung; 78.4% in the test on NCI-H322M lung; 49.5% in the test on HOP-62 NSCLC; 64.9% in the test with NCI-H460 lung; 18.1% with HOP-92 NSCLC. Further, the growth is 14.5% in the test with NCI-H522 lung, 92.5% with A549/ATCC NSCLC, 46.1% in the test with 786-0 renal and 38.1% in the test on COLO 205 colon.

Turning to `COc1cc(CNC(=O)C[C@H](C)CCC=C(C)C)ccc1OCc1cn(-c2ccccc2F)nn1`, the growth was 68.3% in the test on NCI-H23 lung; 73.3% in the test on NCI-H226 lung; 92.7% in the test with NCI-H322M lung; 46.7% in the test with HOP-62 NSCLC; 89% in the test on NCI-H460 lung; 4.63% (active) with HOP-92 NSCLC. Besides, the growth in the test on NCI-H522 lung is 57.1%; with A549/ATCC NSCLC, 80.6%; with 786-0 renal, 43.6%; in the test with COLO 205 colon it was 112%.

As to `O=C(CSc1nc2ccccc2c(=O)[nH]1)Nc1ccccc1C(=O)O`, the growth in the test on NCI-H23 lung was 104%; in the test on NCI-H226 lung, 102%; in the test on NCI-H322M lung, 101%; in the test with HOP-62 NSCLC it was 97.8%; in the test on NCI-H460 lung, 118%; in the test with HOP-92 NSCLC, 118%. The growth with NCI-H522 lung was 107%; with A549/ATCC NSCLC it was 112%; with 786-0 renal, 107%; in the test with COLO 205 colon it was 124%.

Regarding `Nc1nn2c(-c3cc4cc(Br)ccc4oc3=O)ccnc2c1N=Nc1ccccc1`, the growth was 1.73% (active) in the test with NCI-H23 lung; -55.6% (active) in the test with NCI-H226 lung; 8.62% (active) with NCI-H322M lung; 1.3% (active) in the test on HOP-62 NSCLC; -28% (active) in the test on NCI-H460 lung; -18.8% (active) in the test on HOP-92 NSCLC. The growth is -51.6% (active) in the test on NCI-H522 lung, 53.4% with A549/ATCC NSCLC, -3.59% (active) with 786-0 renal and 80.2% with COLO 205 colon.

Take `COc1cc(/C=N/NC(=O)c2ccc(OCc3nc4ccc(C)cc4[nH]3)cc2)cc(OC)c1OC`: the growth in the test with NCI-H23 lung is 22.3%; in the test with NCI-H226 lung, 43%; in the test on NCI-H322M lung, 66.2%; with HOP-62 NSCLC, 62.5%; in the test on NCI-H460 lung, 33.6%; in the test on HOP-92 NSCLC, 96.5%. The growth in the test with NCI-H522 lung is 28.1%; in the test on A549/ATCC NSCLC it was 28.4%; with 786-0 renal, 41.2%; with COLO 205 colon it was 8.02% (active).

Consider `COc1ccc(CCC2NCCc3c(Br)c4c(c(OC)c32)OCO4)cc1` (stereo not given), for which the growth in the test with NCI-H23 lung is -24.7% (active); in the test with NCI-H226 lung, 25.5%; in the test on NCI-H322M lung, 14.6%; in the test on HOP-62 NSCLC, 18.1%; in the test with NCI-H460 lung, 9.1% (active); with HOP-92 NSCLC, 15.6%. The growth is 2.33% (active) with NCI-H522 lung, 24.2% in the test on A549/ATCC NSCLC, 8.08% (active) in the test with 786-0 renal and -37.5% (active) with COLO 205 colon.

Regarding `CC(C)(C)C(=O)C1CC(C#N)=C2C=Cc3c(ccc4ccccc34)N21` (stereo not given), the growth in the test on NCI-H23 lung is 89.2%; in the test with NCI-H226 lung, 77%; in the test on NCI-H322M lung, 101%; in the test with HOP-62 NSCLC, 88.3%; in the test on NCI-H460 lung, 97.8%; in the test with HOP-92 NSCLC it was 70.7%. Moreover, the growth was 83.9% with NCI-H522 lung, 81.2% with A549/ATCC NSCLC, 76.6% with 786-0 renal and 93.6% in the test with COLO 205 colon.

`Cc1ccc(C(=O)Nc2ccc(-n3ccnc3)c(C(F)(F)F)c2)cc1C#Cc1cnc2cccnn12`: the growth with NCI-H23 lung is 13.3%; in the test with NCI-H226 lung, -52.4% (active); in the test with NCI-H322M lung, 44.5%; with HOP-62 NSCLC, -20.3% (active); with NCI-H460 lung, 18.8%; in the test on HOP-92 NSCLC it was -14.1% (active). The growth with NCI-H522 lung is -20% (active); in the test on A549/ATCC NSCLC, 28.8%; in the test with 786-0 renal, 14%; with COLO 205 colon, 22.5%.
